Source: PubChem BioAssay
PostGolgi yeast: growth inhibition of a yeast mutant, post-Golgi transport screen. inhibition, % at 10 µM. AID 739. post-Golgi transport phenotypic cell assay. hit rate 0.9% among 98,000;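 note: yeast cells grown in 1536-well plates; yeast grown about 18 h at 30C before absorbance read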
PostGolgi ctrl: yeast control strain growth, post-Golgi counter-screen; inhibition, % at 10 µM; efflux-deficient yeast background strain, growth absorbance A615, 16 h; hit rate 5% among 98,000
PLAP act: activators of human placental alkaline phosphatase; P05187; hit rate 1.2% among 96,000; AID 696; activation fold at 20 µM; purified PLAP enzyme, luminescent substrate read-out; hits give high values; in the data active = activation fold above about 2
DAT uptake mod: modulates human dopamine transporter uptake under cocaine; hit rate 1.3% among 110,000; AID 449768; B-score at 10 µM; LLC-PK1 hDAT cells, [14C]-dopamine uptake with cocaine IC80; actives deviate in either direction;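 active = Z score or B-score, a plate-position-corrected score, falls beyond the plate's 99.7% confidence bounds, in either direction; inactive = both scores lie inside the 99.7% bounds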;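 note: scored against the spread of the other compound wells on the same plate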
Cav3 T inh: inhibitors of human Cav3.2 T-type calcium channel; O95180; Cav3.2-expressing cells, Fluo-4 calcium fluorescence FDSS; hits give low values; B-score at 10 µM; hit rate 4% among 100,000; AID 449739;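 active = single-dose well whose peak fluorescence ratio is a statistical outlier from its plate by either plate-standardised score or position-corrected B-score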
Target sequence (O95180 whole entry, looked up): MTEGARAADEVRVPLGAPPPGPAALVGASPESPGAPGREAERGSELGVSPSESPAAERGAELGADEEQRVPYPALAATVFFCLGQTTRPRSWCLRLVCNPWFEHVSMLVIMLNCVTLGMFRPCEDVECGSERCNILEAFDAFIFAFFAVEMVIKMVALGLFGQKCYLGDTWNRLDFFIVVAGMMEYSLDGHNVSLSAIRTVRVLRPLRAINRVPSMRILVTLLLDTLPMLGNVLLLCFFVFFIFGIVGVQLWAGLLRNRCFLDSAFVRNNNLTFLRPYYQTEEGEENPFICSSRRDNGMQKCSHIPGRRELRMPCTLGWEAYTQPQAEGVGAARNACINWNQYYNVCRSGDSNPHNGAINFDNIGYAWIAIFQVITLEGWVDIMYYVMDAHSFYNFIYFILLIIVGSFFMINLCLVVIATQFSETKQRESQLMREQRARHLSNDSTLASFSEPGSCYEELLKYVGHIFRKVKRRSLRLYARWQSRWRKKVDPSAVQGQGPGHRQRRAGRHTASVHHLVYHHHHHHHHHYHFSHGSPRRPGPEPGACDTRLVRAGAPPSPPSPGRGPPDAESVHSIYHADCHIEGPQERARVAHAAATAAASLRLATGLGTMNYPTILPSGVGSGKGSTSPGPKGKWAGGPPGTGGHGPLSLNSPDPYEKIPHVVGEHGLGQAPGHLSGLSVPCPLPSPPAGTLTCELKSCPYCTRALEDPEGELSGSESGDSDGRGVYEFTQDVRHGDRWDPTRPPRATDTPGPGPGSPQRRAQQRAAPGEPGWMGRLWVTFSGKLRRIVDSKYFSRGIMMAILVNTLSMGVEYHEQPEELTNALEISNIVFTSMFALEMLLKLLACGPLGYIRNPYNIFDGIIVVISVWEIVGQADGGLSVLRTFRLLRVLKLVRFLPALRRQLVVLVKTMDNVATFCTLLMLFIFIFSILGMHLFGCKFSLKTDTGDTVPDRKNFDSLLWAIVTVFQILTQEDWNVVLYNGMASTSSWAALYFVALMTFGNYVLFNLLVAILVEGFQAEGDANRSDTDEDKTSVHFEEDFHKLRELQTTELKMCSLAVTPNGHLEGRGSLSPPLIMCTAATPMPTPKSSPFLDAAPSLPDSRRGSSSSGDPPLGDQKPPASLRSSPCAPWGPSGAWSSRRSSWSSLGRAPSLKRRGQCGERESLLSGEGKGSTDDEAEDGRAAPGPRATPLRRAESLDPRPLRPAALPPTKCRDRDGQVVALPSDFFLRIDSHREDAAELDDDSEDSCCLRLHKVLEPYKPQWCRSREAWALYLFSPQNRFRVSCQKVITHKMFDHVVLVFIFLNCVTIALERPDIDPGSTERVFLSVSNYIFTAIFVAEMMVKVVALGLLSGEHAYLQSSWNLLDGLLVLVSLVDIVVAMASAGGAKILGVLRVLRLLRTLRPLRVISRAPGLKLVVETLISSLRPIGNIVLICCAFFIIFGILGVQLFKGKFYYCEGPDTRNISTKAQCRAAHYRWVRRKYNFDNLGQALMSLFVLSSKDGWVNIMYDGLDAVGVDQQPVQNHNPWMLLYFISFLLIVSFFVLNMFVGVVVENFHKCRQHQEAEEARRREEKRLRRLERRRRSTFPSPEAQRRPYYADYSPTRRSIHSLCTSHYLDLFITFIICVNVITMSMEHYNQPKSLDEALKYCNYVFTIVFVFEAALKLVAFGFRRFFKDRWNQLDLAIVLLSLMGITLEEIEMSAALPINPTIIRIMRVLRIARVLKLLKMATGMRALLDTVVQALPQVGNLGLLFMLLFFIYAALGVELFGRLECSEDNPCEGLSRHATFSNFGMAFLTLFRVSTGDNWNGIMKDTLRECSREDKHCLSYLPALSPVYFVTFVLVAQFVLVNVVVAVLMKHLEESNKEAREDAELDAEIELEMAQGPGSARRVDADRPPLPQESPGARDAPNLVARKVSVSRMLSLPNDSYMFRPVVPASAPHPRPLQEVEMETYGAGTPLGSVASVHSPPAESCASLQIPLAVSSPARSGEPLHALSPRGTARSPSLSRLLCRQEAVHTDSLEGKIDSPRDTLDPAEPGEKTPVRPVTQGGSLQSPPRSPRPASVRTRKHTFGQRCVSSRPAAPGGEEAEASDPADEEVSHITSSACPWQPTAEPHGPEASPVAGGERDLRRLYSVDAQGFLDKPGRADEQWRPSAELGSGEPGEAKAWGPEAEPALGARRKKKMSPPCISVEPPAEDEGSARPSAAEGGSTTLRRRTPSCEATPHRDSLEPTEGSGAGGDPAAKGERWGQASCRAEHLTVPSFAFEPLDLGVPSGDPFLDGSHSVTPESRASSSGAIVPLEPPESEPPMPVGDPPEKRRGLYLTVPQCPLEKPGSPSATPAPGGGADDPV
An asterisk follows results filed as active; · = not tested or not shown. Rows were chosen to be rich in hits. Some 9.6% of all compounds tested hit in one or more screens of this group. Cut-off read from the data, not from the text of the source, unless noted: active = inhibition above about 30%; inactive = the rest.

SMILES | PostGolgi yeast | PostGolgi ctrl | PLAP act | DAT uptake mod | Cav3 T inh
CC(=O)N1c2c(ccc3ccccc23)C(C)CC12CCCCC2 (stereo not given) | 8 | 38* | 1 | 0.3 | -3.2
COc1ccccc1OCCn1c(CO)nc2ccccc21 | -15 | 4 | 1 | 0.94 | -0.32
COc1ccc(N(CC(=O)NCc2cccs2)S(=O)(=O)c2cccnc2)cc1 | -7 | 30* | 1.3 | -1.3 | 1.2
CCOC(=O)C1CCCN(S(=O)(=O)c2ccc(OC)c3ccccc23)C1 (stereo not given) | 0 | 15 | 1.8 | 1.9 | -4*
OC(c1ccc(Cl)cc1Cl)C(Cc1cccnc1)n1cncn1 (stereo not given) | 45* | 11 | 1.4 | -0.11 | ·
CN(Cc1ccccc1)c1nc2c(c(=O)[nH]c(=O)n2C)n1C | · | · | · | 0.3 | 0.41
CN1C2=NCCN2C(=O)c2ccccc21 | -3 | -12 | 0.8 | -0.03 | 1
COc1ccccc1/C=N/n1c(N)c(S(=O)(=O)c2cccs2)c2nc3ccccc3nc21 | -12 | 13 | 1.2 | 3.5* | ·
CCOc1ccc(C(=O)NC(=S)N(Cc2ccccc2)Cc2ccccc2)cc1 | -4 | 5 | 1.2 | -0.15 | -4.6*
O=C(CN(C(=O)Cn1nnc(-c2cccs2)n1)c1ccc2c(c1)OCCO2)NCc1ccccc1 | -2 | 6 | 2.1* | -1.3 | -4.2
Cc1cccc(C)c1NC(=O)C1(NC(=O)C2CCCN2C(=O)OC(C)(C)C)CCCCC1 (stereo not given) | -1 | 7 | 1.2 | -0.028 | 0.47
COC(=O)[C@@]1(Cc2ccc(OC)cc2)[C@H]2c3cc(C(=O)N4CCCC4)n(Cc4ccc(C)o4)c3C[C@H]2CN1C(=O)c1ccccc1 | · | · | · | 0.27 | -1.5
COc1cccc(-c2nnc3sc(-c4ccco4)nn23)c1 | 8 | 4 | 1.1 | -0.46 | 0.18
CCOC(=O)c1cc(CNC(=O)c2c(C)oc3c2CCCC3)c(C)o1 | 0 | -6 | 1.3 | 1.4 | 0.37
Cc1cc2c3c(c1C)C1(C(=O)N3C(C)(C)CC2C)C(C#N)=C(N)OC2=C1C(=O)CC(C)(C)C2 (stereo not given) | -4 | 2 | 1.4 | 0.0026 | -0.17
Clc1ccc(Cn2cc(/C=N/n3cnnc3)c3ccccc32)c(Cl)c1 | -1 | 32* | 1.1 | 0.19 | ·
COc1ccc(Cl)cc1Nc1nc(-c2sc(NC(=O)c3ccccc3)nc2C)cs1 | -9 | -6 | 1.1 | -0.34 | 0.53
COc1cccc(-n2nc(C(=O)N3CC(C)CC(C)C3)c3ccccc3c2=O)c1 (stereo not given) | -3 | 13 | 1.3 | 0.77 | -1.8
CCNC(=O)CC1C(=O)N(c2ccc(F)cc2)C(=O)N1Cc1ccccn1 (stereo not given) | 6 | 7 | 1 | 0.83 | -1
O=C(c1cc(Br)c(Br)s1)N1CCN(C/C=C/c2ccccc2)CC1 | 8 | 46* | 1.5 | 1.8 | -3.4
CN(CC(=O)N1CCc2ccccc21)S(=O)(=O)c1ccc(Br)s1 | -6 | 24 | 1.2 | 0.82 | -2.5
CCOC(=O)c1[nH]c(C)c(C(=O)OCC(=O)N2CCc3ccccc32)c1C | -1 | 10 | 1 | -1.1 | 1.3
O=C(O)CCSCCC(=O)O | 33* | 7 | 1.1 | -0.49 | 0.37
CC1(C)CC(=O)N(c2ccccc2)C1(C)O (stereo not given) | 5 | 0 | 0.9 | -0.49 | 0.36
Cc1ccc(-c2csc(NC(=O)CSc3nc(C)cs3)n2)cc1 | · | · | · | -1.2 | -4.6*
SMILES | PostGolgi yeast | PostGolgi ctrl | PLAP act | DAT uptake mod | Cav3 T inh
C[C@@H](C(=O)Nc1ccc2ccccc2c1)[C@H]1C[C@]1(C)[C@H](NC(=O)c1cccnc1)c1ccccc1 | · | · | · | 0.58 | -1.6
COc1ccc(OC)c(CNn2c(-c3cccc(C)c3)nc3ccccc3c2=O)c1 | -1 | 28 | 1.8 | 1.3 | -0.12
Cc1ccc(OCC(=O)NC2CCS(=O)(=O)C2)cc1 (stereo not given) | 0 | -10 | 1.3 | -0.31 | -4.7*
O=C(c1cccc(S(=O)(=O)N2CCCCC2)c1)N1CCCCC1 | 13 | 38* | 0.9 | 1.6 | 0.14
CCOC(=O)NC(=O)/C(C#N)=N\Nc1ccc(Cl)cc1 | -2 | -2 | 1.1 | 0.019 | -5.1*
O=C(O)CCCC(=O)Nc1c(F)c(F)c(F)c(F)c1F | -5 | 3 | 1 | -0.1 | 0.19
Cc1cc(OC(=O)c2ccc(Cl)cc2Cl)nc(C)n1 | 6 | -3 | 1.1 | -1.1 | 3
CNc1cc(CSC)nc(SCc2ccc(Cl)cc2Cl)n1 | -10 | 39* | 1 | 0.4 | -0.54
CCOC(=O)c1cnc(SC2CCc3ccccc3C2=O)nc1N (stereo not given) | -6 | 21 | 1.4 | 2.7* | 0.043
Cn1c(N2CCN(c3ccccn3)CC2)nc2c1c(=O)n(Cc1ccc(Cl)cc1)c(=O)n2C | -6 | 15 | 1.4 | -0.23 | -3.3*
O=C(c1ccccn1)N(Cc1cc2ccccc2[nH]c1=O)C1CCCCC1 | 19 | -5 | 1.1 | 2.9* | -0.1
O=C(Cc1cccc2ccccc12)N/N=C/c1ccc(Sc2nc3ccccc3s2)o1 | 7 | 35* | 1.2 | -1.2 | -3
Cn1cc(CC(=O)Nc2cccc(C#N)c2)c2ccccc21 | 16 | 8 | 0.9 | -0.47 | -4.2*
COC(=O)C1=C(C)N=C2SC(C)C(=O)N2C1c1cccc(F)c1 (stereo not given) | 4 | -11 | 1 | 0.29 | -4.6*
COc1cccc(N(C(=O)Cn2nnc(-c3cccs3)n2)C(C(=O)NC2CCCCC2)c2ccncc2)c1 (stereo not given) | -13 | 23 | 0.9 | · | ·
Cc1ccc(OCC(=O)N2CCN(c3nnc(-c4ccc(C)cc4)c4ccccc34)CC2)cc1 | -2 | 71* | 1.8 | 0.59 | -7.4*
C/C=C/Cn1c(SCc2ccc(Cl)cc2)nc2c1c(=O)[nH]c(=O)n2C | 8 | 43* | 0.9 | -0.12 | 0.78
O=C(Nc1ccc2c(c1)OCO2)C1CCCN(S(=O)(=O)Cc2ccccc2)C1 (stereo not given) | -4 | 42* | 0.9 | -1.6 | 0.56
O=C(Nn1cnnc1)c1csc2ccccc12 | -14 | -7 | 1.5 | -0.68 | 0.33
COc1ccc(-c2cc(C(=O)N3CC4(C)CC3CC(C)(C)C4)no2)cc1OC (stereo not given) | 7 | 16 | 1 | 1.9 | -2
O=C(CSc1nnc(C2CC2)n1-c1ccccc1)NCCc1ccccc1 | -11 | 4 | 1 | -0.018 | 0.58
Cc1ccc2cc(C#N)c(N3CCCN(C(=O)C4CCCO4)CC3)nc2c1C (stereo not given) | -1 | 18 | 1.4 | 0.18 | -2
O=C(/C=C1\NCC2c3ccccc3CCN2C1=O)c1ccccc1 (stereo not given) | -4 | 8 | 1 | -0.15 | -0.8
CC(C)C(NC(=O)CN1C(=O)c2ccccc2S1(=O)=O)C(C)C | -2 | 31* | 1 | -0.44 | 0.86
CC1=C(C(=O)Nc2ccc(Br)cc2)C(c2ccco2)NC(=O)N1 (stereo not given) | 16 | -2 | 0.8 | -0.72 | 0.27
N#Cc1ccc(C23CC4(C2)[C@H](CN(Cc2ccc(C(F)(F)F)cc2)[C@@H]4c2ccccc2)C3c2ccc(Cl)nc2)cc1 (stereo not given in full) | · | · | · | -0.75 | 0.032
OC(COCc1ccc2c(c1)OCO2)CN1CCN(Cc2ccccc2)CC1 (stereo not given) | 5 | 11 | 1.5 | 0.11 | 0.83
CCOC(=O)C(C)S(=O)(=O)c1ccc(C(F)(F)F)cn1 (stereo not given) | -22 | -4 | 1 | -0.009 | 1.1
